The values below come from PubChem BioAssay.

Assay [1] deals with PRMT1 (protein arginine N-methyltransferase 1). Kind of assay: PRMT1 binders on small-molecule microarrays, primary screen, biochemical, small-molecule microarray, 635 nm fluorescence (AID 1088).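 Further: binding of Prmt1 protein to compounds spotted on small-molecule microarray slides.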 Conditions: small-molecule microarray binding, higher = more signal.
Assay [2] in a line: yeast growth modulation, basal conditions, primary screen, YJM789 clinical isolate, OD600, 24 h (AID 1089).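 Further: growth of clinical yeast isolate S. cerevisiae YJM 789 seeded 1000 cells per well; test concentration not given here.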 As to conditions: S. cerevisiae YJM789 growth, higher = more signal, called active from +8 up or from −8 down.
Assay [3] in a line: fission yeast growth modulation, primary screen, strain 972, OD600, 24 h, no modulator (AID 1090).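 Further: basal condition with compound alone and no growth modifier present; test concentration not given here.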 Conditions: S. pombe 972 growth, higher = more signal, called active from +8 up or from −8 down.
Assay [4] is described as follows: S. cerevisiae growth modulation with rapamycin, primary screen, strain BY4716, OD600, 96 h (AID 1091). Further: test concentration not given here. Conditions: higher = more signal, called active from +8 up or from −8 down.
Assay [5] addresses Torsin-1A-interacting protein 2 (Homo sapiens) (UniProt Q8NFQ8). Kind of assay: LULL1 binders on small-molecule microarray, primary screen, cell lysate, human LULL1 lysate, 635/667 nm fluorescence (AID 1092).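 Further: probe is lysate of COS7 cells overexpressing human LULL1; score merges per-feature 667 nm fluorescence with signal-to-noise.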 Conditions: hLULL1 lysate binding, 635 nm fluorescence, higher = more signal.
Assay [6] is described as follows: E. coli growth modulation, two-sided OD650, primary screen, E. coli filamentation project, strain DRC41, 24 h (AID 1093).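 Further: MC1000 strain lacking acrAB efflux and sulA so SOS filamentation is blocked; test concentration not given here.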 Conditions: OD650, 24 h, higher = more signal, called active from +8 up or from −8 down.
The nature of assay [7]: small-molecule microarray binders of probe aLefty2, primary screen, biochemical, biotinylated probe, 635/667 nm fluorescence (AID 1094).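 Further: score merges spot fluorescence near 667 nm with spot signal-to-noise ratio.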 As to conditions: higher = more signal.
The test system of assay [8] is Noggin (protein binding on small-molecule microarray). Nature of the assay: Noggin binders on small-molecule microarray, primary screen, biochemical, 635/667 nm fluorescence (AID 1095).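 Further: score merges 667 nm feature fluorescence with signal to noise over triplicate slides.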 As to conditions: 635 nm fluorescence, higher = more signal.
Assay [9] deals with Neurogenic locus notch homolog protein 3 (Homo sapiens) (UniProt Q9UM47). Kind of assay: NOTCH3 binders on small-molecule microarray, primary screen, biochemical, 635/667 nm fluorescence (AID 1096). As to conditions: NOTCH3 binding, 635 nm fluorescence, higher = more signal.
Neurogenic locus notch homolog protein 3 (Homo sapiens), sequence (Q9UM47 whole entry, looked up): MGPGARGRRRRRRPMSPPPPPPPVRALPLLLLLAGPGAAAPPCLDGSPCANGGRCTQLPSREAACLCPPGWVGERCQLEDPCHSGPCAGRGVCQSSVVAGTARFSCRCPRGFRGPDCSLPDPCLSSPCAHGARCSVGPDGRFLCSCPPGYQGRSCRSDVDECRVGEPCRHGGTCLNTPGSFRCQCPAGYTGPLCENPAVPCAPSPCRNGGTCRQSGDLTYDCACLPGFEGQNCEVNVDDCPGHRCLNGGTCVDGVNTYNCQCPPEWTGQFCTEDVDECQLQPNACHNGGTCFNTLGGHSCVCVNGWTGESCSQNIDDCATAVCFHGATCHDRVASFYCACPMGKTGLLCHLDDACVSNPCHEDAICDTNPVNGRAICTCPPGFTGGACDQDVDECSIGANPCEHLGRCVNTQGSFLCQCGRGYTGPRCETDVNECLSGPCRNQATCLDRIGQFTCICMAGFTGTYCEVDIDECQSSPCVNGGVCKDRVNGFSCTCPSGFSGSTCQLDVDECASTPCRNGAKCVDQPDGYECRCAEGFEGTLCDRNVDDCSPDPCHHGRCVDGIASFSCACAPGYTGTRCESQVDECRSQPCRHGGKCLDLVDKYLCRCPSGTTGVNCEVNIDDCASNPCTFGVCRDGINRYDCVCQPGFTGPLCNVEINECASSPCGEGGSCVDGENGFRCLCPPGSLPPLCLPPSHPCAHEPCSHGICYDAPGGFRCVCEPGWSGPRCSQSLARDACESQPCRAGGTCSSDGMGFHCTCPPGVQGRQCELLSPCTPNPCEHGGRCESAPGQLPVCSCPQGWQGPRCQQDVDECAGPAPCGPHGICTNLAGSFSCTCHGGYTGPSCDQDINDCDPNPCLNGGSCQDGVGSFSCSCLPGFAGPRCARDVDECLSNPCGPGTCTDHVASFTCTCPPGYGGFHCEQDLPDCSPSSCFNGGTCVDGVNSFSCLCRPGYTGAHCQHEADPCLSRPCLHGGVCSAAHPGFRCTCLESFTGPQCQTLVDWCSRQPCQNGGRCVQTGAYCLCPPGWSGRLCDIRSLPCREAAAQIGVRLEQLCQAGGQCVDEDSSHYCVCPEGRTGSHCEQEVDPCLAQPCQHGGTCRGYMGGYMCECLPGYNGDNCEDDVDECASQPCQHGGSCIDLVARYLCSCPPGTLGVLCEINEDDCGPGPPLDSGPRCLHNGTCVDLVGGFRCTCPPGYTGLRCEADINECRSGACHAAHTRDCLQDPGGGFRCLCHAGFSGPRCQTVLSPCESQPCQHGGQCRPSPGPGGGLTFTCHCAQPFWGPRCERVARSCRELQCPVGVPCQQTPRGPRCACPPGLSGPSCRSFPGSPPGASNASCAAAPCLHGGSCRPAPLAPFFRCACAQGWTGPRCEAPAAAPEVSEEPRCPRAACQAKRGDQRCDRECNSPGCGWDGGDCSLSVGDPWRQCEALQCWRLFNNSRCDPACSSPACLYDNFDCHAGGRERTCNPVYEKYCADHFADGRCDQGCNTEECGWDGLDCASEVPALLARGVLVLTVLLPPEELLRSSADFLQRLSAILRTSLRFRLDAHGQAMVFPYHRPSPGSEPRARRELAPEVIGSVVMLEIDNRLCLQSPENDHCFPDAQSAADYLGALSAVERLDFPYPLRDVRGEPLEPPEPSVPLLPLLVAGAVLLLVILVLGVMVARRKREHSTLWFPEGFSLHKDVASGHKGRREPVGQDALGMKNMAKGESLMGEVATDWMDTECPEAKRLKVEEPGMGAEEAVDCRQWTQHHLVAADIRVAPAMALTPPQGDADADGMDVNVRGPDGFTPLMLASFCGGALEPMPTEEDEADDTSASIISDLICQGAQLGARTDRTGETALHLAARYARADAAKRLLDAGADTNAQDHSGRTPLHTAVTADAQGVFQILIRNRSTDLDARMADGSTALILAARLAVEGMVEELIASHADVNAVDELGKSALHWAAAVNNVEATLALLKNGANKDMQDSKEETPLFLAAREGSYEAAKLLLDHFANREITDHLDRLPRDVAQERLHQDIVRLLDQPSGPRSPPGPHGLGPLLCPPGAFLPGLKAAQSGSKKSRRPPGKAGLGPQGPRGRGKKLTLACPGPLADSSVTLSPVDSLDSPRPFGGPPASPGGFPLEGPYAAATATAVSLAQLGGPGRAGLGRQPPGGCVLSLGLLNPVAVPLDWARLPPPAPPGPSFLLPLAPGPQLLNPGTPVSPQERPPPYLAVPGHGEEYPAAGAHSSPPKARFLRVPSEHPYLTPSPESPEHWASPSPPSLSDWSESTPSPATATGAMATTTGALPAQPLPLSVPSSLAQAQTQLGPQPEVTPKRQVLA
Assay [10] in a line: small-molecule microarray binders of probe aEGFR, primary screen, biochemical, biotinylated probe, 635/667 nm fluorescence (AID 1097).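 Further: probe is a biotinylated anti-EGFR antibody binding compounds printed on slides; score combines fluorescence near 667 nm and signal to noise of each spot.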 Conditions: higher = more signal.
For assay [11], the system named is Plasmodium falciparum Sir2 (PF13_0152, Sir2A). Nature of the assay: pfSir2 binders on small-molecule microarrays, primary screen, biochemical, small-molecule microarray, 635 nm fluorescence (AID 1098).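 Further: score merges spot fluorescence intensity with its signal-to-noise ratio.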 Conditions: small-molecule microarray binding, fluorescence 635 nm; higher = more signal.
A short description of assay [12]: small-molecule microarray binders of probe aDKK1, primary screen, biochemical, biotinylated probe, 635/667 nm fluorescence (AID 1099).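 Further: score merges 667nm spot fluorescence with signal to noise across triplicate slides; reference of the scale not given here.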 Conditions: higher = more signal.
Assay [13] is described as follows: small-molecule microarray binders of probe aCHRDL2, primary screen, biochemical, biotinylated probe, 635/667 nm fluorescence (AID 1100). Conditions: higher = more signal.
A short description of assay [14]: splicing luciferase reporter signal modulators, primary screen, spliceosome inhibition project, cell-based, HEK293, splice +/- reporter (AID 1101).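 Further: HEK293 cells carrying a splicing-competent luciferase reporter gene; test concentration not given here.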 Conditions: luminescence, 24 h, higher = more signal, called active from +8 up or from −8 down. Background: Reporter assays use an easily measured gene product as a stand-in for the process of interest.
Assay [15] concerns the target Fibroblast growth factor 10 (Homo sapiens) (UniProt O15520). Nature of the assay: FGF10 binders on small-molecule microarrays, primary screen, biochemical, small-molecule microarray, 635 nm fluorescence (AID 1102). As to conditions: FGF10 binding, fluorescence 635 nm, higher = more signal.
For assay [16], the system named is glycogen synthase kinase-3 (GSK3A per assay name; protocol says GSK3B). Kind of assay: GSK3 binders on small-molecule microarrays, primary screen, biochemical, small-molecule microarray, 635 nm fluorescence, GSK3A (AID 1103). Further: the record names both GSK3A and GSK3B. As to conditions: small-molecule microarray binding, fluorescence 635 nm; higher = more signal.
Assay [17] deals with Epidermal growth factor receptor (Homo sapiens) (UniProt P00533). Nature of the assay: EGFR binders on small-molecule microarrays, primary screen, biochemical, small-molecule microarray, 635 nm fluorescence (AID 1104).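 Further: score merges 667 nm emission intensity with spot signal to noise over triplicate slides.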 As to conditions: EGFR binding, higher = more signal.
Epidermal growth factor receptor (Homo sapiens), sequence (P00533 whole entry, looked up): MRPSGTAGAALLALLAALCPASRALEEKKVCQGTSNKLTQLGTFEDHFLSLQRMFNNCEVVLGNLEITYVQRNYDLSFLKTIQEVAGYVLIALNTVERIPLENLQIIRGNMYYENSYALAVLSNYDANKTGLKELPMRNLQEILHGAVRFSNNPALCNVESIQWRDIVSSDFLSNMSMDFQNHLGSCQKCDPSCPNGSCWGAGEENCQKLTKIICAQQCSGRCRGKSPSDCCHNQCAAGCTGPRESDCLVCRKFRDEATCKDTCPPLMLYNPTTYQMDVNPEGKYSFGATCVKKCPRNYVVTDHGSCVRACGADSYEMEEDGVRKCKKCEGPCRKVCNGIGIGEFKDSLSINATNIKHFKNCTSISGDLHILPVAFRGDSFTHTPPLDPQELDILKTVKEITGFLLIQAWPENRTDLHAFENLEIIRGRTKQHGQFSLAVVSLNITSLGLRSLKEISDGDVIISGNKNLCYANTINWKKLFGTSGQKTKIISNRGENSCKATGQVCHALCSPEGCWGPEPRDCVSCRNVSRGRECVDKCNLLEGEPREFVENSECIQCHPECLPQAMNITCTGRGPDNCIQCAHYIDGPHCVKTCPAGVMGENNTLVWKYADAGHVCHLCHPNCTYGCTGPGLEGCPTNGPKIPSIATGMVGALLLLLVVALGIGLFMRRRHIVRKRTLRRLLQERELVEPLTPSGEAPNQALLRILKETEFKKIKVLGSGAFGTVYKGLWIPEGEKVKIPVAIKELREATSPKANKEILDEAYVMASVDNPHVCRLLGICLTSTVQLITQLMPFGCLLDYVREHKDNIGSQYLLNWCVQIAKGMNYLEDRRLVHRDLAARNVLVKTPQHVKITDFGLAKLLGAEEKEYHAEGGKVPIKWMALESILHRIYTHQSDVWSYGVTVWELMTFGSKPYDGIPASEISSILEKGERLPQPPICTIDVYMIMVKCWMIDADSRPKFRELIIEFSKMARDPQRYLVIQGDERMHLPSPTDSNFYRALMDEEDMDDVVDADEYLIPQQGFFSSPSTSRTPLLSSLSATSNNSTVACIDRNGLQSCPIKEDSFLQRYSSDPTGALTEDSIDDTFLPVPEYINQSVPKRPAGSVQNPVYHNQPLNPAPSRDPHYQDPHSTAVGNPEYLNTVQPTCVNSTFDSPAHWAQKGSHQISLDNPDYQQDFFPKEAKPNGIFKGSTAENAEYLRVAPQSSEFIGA
The target of assay [18] is Follistatin-related protein 3 (Homo sapiens) (UniProt O95633). Kind of assay: FSTL3 binders on small-molecule microarrays, primary screen, biochemical, small-molecule microarray, 635 nm fluorescence (AID 1105).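 Further: score merges emission near 667 nm and signal to noise per printed spot across three slides.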 Conditions: FSTL3 binding, higher = more signal.
Follistatin-related protein 3 (Homo sapiens), sequence (O95633 whole entry, looked up): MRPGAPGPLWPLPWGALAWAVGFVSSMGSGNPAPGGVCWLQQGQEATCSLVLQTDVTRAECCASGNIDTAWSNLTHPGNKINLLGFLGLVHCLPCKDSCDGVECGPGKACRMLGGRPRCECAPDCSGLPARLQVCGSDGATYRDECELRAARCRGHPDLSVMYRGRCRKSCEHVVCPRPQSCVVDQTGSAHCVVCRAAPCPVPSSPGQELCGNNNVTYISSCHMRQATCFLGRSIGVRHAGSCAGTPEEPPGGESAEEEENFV
Assay [19] addresses Dickkopf-related protein 1 (Homo sapiens) (UniProt O94907). Nature of the assay: DKK1 binders on small-molecule microarrays, primary screen, biochemical, small-molecule microarray, 635 nm fluorescence scan (AID 1106).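 Further: score merges emission near 667 nm with signal to noise over three replicate slides.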 Conditions: DKK1 binding, higher = more signal.
Assay [20] has as its system Inhibin beta A chain (activin A). Nature of the assay: INHBA (activin A) binders on microarrays, primary screen, biochemical, small-molecule microarray, 635 nm fluorescence scan (AID 1107).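 Further: mouse activin A protein probed at 4.33 µg/mL on printed slides; score merges bound-protein fluorescence near 667 nm with spot signal-to-noise.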 As to conditions: small-molecule microarray binding, higher = more signal.

Active and inactive are the calls of the source.

Torsin-1A-interacting protein 2 (Homo sapiens), sequence (Q8NFQ8 whole entry, looked up): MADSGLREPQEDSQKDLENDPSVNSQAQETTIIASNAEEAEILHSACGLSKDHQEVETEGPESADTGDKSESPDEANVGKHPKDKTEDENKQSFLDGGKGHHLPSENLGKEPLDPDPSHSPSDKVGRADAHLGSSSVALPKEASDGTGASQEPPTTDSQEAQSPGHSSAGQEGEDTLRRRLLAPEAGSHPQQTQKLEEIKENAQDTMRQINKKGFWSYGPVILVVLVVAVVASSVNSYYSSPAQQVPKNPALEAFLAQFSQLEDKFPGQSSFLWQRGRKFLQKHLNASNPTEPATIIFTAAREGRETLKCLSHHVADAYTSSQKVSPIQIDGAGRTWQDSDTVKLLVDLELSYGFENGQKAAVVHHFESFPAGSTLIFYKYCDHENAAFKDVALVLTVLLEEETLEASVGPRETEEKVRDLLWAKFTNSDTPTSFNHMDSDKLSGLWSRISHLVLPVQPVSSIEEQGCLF
Fibroblast growth factor 10 (Homo sapiens), sequence (O15520 whole entry, looked up): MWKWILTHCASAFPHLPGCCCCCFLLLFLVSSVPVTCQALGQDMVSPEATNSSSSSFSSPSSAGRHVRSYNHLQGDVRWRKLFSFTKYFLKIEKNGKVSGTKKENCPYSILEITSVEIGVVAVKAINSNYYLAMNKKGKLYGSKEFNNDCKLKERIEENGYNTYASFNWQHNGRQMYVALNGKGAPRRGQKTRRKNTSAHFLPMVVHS
Dickkopf-related protein 1 (Homo sapiens), sequence (O94907 whole entry, looked up): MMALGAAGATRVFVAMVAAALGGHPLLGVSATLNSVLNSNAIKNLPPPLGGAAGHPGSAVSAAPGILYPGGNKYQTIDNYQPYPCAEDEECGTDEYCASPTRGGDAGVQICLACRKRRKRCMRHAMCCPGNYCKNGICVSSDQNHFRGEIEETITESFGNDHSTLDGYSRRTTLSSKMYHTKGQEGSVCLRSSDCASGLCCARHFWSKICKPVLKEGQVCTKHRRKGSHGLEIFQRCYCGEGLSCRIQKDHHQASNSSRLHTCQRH

Take `COc1cc2c(cc1O)C(C1CC1)N(Cc1ccc([N+](=O)[O-])o1)CC2` (stereo not given): the composite z-score in [1] is 0.287; in assay [5], 1.85; in [7] it was -0.0046; in [8] it was -0.2; in assay [9], 0.903; in assay [10] it was -0.0734. Also, the composite z-score in assay [11] came to 1.53; in assay [12] it was 0.158; in assay [13], 0.391; in assay [15], 0.839; in [16], 0.812; in assay [17], 0.117. The composite z-score in [18] is 0.228; in assay [19] it was -0.327; in assay [20] it was 0.822. Besides, the z-score is -0.123 (inactive) in assay [2]; -3.53 (inactive) in assay [3]; -2.16 (inactive) in assay [4]; -1.16 (inactive) in assay [6]; -0.28 (inactive) in assay [14].

`CCOC(=O)C1=CC[C@@H](c2ccccc2)N(S(=O)(=O)C[Si](C)(C)C)[C@H]1c1ccccc1`: the composite z-score in assay [1] is 1.08; in [5] it was 2.26; in [7], 0.138; in assay [8] it was 0.291; in [9], 1.09; in [10] it was 0.154. Also, the composite z-score in assay [11] is 1.09; in assay [12] it was 0.319; in assay [13], -0.0475; in [15], 0.78; in [16], 0.651; in assay [17], 0.461. The values for the composite z-score in assay [18], in assay [19] and in assay [20] were 1.37, 0.405 and 0.193, respectively. For the same compound, the z-score in [2] is -0.514 (inactive); in [3] it was 0.984 (inactive); in assay [4], 0.416 (inactive); in [6] it was -0.453 (inactive); in [14], -1.02 (inactive).

In the case of `C=CCOC(=O)[C@@H]1[C@H]2C(=O)O[C@H](c3ccccc3)[C@H](c3ccccc3)N2[C@H](c2ccc(OCCOC(=O)[C@H]3C[C@H]4C(=O)NCC(=O)N4[C@H]3c3ccc(O)cc3)cc2)[C@@]12C(=O)Nc1ccc(I)cc12`, the composite z-score is 1.53 in assay [1]; 2.08 in [5]; -0.162 in assay [7]; 1.59 in assay [8]; 1.15 in assay [9]; 0.0026 in assay [10]. In addition, the composite z-score was 1.57 in assay [11]; 0.159 in assay [12]; 0.21 in assay [13]; 0.613 in assay [15]; 1.35 in assay [16]; 0.728 in [17]. Moreover, the composite z-score in assay [18] was 1.02; in assay [19], 0.674; in [20] it was -0.0057. Also, the z-score in assay [2] is 1.22 (inactive); in assay [3], 0.761 (inactive); in assay [4], 4.27 (inactive); in [6] it was -0.615 (inactive); in assay [14] it was 1.14 (inactive).

For `COc1ccc([Si](C)(C)[C@H]2[C@H](CCn3cc([C@H](O)c4ccccc4)nn3)O[C@@]3(C(=O)N(c4ccccc4)c4ccccc43)[C@@H]2C)cc1`, the composite z-score in [1] was 1.56; in assay [5], 0.147; in assay [7], -0.166; in assay [8] it was 1.1; in assay [9] it was 0.802; in [10], -0.187. Also, the composite z-score in assay [11] is 0.459; in [12], -0.125; in assay [13] it was 0.0759; in [15] it was 0.355; in [16] it was -0.44; in assay [17] it was -0.166. Besides, the results for the composite z-score in assay [18], in [19] and in assay [20] were 0.34, -0.0331 and -0.168, respectively. In addition, the z-score in assay [2] is 1.02 (inactive); in assay [3], 1.11 (inactive); in assay [4], 1.88 (inactive); in assay [6], 1.58 (inactive); in assay [14], -0.299 (inactive).

Regarding `NC(=O)NCC#Cc1ccc2c(c1)[C@]1(C(=O)N2)[C@H](C(=O)N2CCCCCCC2)[C@H]2C(=O)O[C@H](c3ccccc3)[C@H](c3ccccc3)N2[C@@H]1c1ccc(O)cc1`, the composite z-score in assay [1] turned out to be 1.55; in [5], 2.56; in assay [7] it was 1.65; in assay [8] it was 1.85; in assay [9], 1.15; in [10] it was 0.944. In addition, the composite z-score came to 1.63 in assay [11]; 2.7 in [12]; 1.47 in [13]; 1.4 in [15]; 0.919 in [16]; 1.27 in assay [17]. Moreover, the composite z-score in assay [18] was found to be 1.51; in [19], 1.63; in assay [20], 1.49. Besides, the z-score in [2] is 0.463 (inactive); in [3], 1.06 (inactive); in assay [4], 1.47 (inactive); in assay [6] it was -0.284 (inactive); in [14] it was -0.15 (inactive).
